Results filed as inconclusive are left out. Activity calls are given as the source filed them. Unless noted, the call rests on the fitted dose curve; in most records, active means well fitted curve in the direction sought with a large enough effect; inconclusive means small, poorly fitted or top-dose-only effect, or another doubt; inactive means no such curve, though single readings can be large; an effect the other way counts as inactive or inconclusive.

For assay [1], the target named is Bile acid receptor (Homo sapiens) (UniProt Q96RI1). The assay is described as follows: qHTS assay for small molecule antagonists of farnesoid X receptor signaling (AID 588526; calls by dose curve; further: on the % scale 0 is the no-effect control and ±100 the full control effect). In outline: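 Beta-lactamase reporter antagonist mode: HEK293T FXR-UAS-bla cells, titrated compound, CDCA stimulation, 16 h 37 C, CCF4 dye 2 h RT. Data normalized to CDCA 50 uM and DMSO; Hill-fit IC50.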
Sequence of Bile acid receptor (Homo sapiens) (Q96RI1 whole entry, looked up): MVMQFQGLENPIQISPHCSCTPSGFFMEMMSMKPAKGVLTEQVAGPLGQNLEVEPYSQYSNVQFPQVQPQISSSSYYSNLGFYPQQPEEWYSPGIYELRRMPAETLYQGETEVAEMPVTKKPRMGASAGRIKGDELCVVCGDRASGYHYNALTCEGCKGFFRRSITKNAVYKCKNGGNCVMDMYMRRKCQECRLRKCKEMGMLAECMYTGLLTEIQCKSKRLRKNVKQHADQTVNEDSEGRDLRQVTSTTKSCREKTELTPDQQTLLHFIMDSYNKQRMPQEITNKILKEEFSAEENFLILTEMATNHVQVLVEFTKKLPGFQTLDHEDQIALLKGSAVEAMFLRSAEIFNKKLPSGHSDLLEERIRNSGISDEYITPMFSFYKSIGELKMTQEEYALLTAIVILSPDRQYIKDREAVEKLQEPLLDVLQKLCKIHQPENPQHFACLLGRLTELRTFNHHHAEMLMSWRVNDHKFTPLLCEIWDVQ
A general note: Quantitative high-throughput screening tests each substance at several concentrations.

In assay [2] the target is Glucocorticoid receptor (Homo sapiens) (UniProt P04150). Briefly: qHTS assay for small molecule agonists of glucocorticoid receptor signaling (AID 588532; active means well fitted curve in the direction sought with a large enough effect in the signal ratio, with a control signal flat; the % refers to the signal ratio;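 further: 100% = dexamethasone at 0.1 µM and 0% = DMSO only wells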). To be noted: HeLa MMTV-bla, beta-lactamase ratio, agonist, 18 h; stronger effect = higher value; percent of dexamethasone control, DMSO zero. The procedure, abridged: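 Quantitative HTS using CellSensor MMTV-bla HeLa cells in charcoal/dextran-treated serum; compounds tested up to 92 uM. After 18 h at 37 C, CCF4 dye reported reporter induction.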
Sequence of Glucocorticoid receptor (Homo sapiens) (P04150 whole entry, looked up): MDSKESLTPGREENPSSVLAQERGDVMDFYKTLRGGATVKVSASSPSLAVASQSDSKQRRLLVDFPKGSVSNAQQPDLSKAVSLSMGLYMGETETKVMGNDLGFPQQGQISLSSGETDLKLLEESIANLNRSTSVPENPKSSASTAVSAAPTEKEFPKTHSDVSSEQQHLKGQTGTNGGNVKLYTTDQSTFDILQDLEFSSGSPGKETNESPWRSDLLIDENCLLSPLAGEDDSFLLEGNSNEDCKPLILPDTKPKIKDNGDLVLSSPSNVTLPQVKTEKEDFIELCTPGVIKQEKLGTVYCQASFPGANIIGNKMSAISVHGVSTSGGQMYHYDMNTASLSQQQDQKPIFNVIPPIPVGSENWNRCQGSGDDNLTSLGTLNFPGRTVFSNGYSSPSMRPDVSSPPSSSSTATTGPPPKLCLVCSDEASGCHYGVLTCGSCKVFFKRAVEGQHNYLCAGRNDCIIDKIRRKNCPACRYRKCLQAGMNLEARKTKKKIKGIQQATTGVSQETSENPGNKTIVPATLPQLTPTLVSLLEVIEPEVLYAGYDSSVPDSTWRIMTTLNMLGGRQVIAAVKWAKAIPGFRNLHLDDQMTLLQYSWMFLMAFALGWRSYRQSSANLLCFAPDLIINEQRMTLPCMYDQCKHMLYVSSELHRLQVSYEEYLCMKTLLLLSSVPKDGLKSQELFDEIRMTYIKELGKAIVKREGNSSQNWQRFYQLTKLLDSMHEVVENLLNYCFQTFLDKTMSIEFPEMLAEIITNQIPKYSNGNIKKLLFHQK

Assay [3] can be described thus: qHTS assay for small molecule antagonists of peroxisome proliferator-activated receptor delta signaling (AID 588535; active means well fitted inhibition curve with a large enough effect in the signal ratio, with a control signal flat, not every such curve was filed as active; the % refers to the signal ratio;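 on max response: cells co-treated with a PPAR-delta agonist as stimulator during compound exposure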). To be noted: HEK293T PPARd-UAS-bla, beta-lactamase FRET ratio, 18 h; 460 nm channel. The procedure, abridged: (§1)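 HEK293T PPAR-delta-UAS-bla cells, 4000/well, 2% charcoal/dextran FBS; 5 h 37 C; cpd titration; 18 h 37 C; CCF4 2 h RT; FI 460/530 nm; Hill fit → IC50, efficacy.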

Assay [4] addresses Peroxisome proliferator-activated receptor delta (Homo sapiens) (UniProt Q03181). The assay is described as above. In outline:
as §1

In assay [5] the target is Peroxisome proliferator-activated receptor gamma (Homo sapiens) (UniProt P37231). Briefly: qHTS assay for small molecule antagonists of peroxisome proliferator-activated receptor gamma signaling (AID 588537; active means well fitted inhibition curve with a large enough effect in the signal ratio, with a control signal flat, not every such curve was filed as active; the % refers to the signal ratio;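 further: reporter cells co-stimulated with 50 nM rosiglitazone agonist during compound treatment; % of control where 0% means no effect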). In outline: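 Antagonist mode, beta-lactamase reporter in HEK293; charcoal/dextran FBS 1%; 3000 cells/well, 37 C 6-6.5 h; cpd titration + rosiglitazone 50 nM final, 16 h 37 C; CCF4, 2 h RT; 460/530 nm; Hill fit → IC50, efficacy.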
Sequence of Peroxisome proliferator-activated receptor gamma (Homo sapiens) (P37231 whole entry, looked up): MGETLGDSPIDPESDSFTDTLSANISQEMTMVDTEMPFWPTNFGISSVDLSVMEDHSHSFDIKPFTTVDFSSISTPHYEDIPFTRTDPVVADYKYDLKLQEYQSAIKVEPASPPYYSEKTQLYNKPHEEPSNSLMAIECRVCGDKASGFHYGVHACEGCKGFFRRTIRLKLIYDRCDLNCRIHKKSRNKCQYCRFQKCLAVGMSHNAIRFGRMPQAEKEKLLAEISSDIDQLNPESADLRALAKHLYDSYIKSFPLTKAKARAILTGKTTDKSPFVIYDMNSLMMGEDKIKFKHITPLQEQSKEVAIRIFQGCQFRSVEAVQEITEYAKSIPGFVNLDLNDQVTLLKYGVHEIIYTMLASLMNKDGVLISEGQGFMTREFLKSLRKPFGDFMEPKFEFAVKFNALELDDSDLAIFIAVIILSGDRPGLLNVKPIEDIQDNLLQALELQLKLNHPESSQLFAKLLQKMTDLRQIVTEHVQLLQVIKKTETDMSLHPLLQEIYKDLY

The target in assay [6] is Vitamin D3 receptor (Homo sapiens) (UniProt P11473). The assay is described as follows: qHTS assay for small molecule antagonists of vitamin D receptor signaling (AID 588541; calls by dose curve;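 further: receptor activated by calcitriol during compound treatment; series mostly up to about 77 µM; on the % scale 0 is the no-effect control and ±100 the full control effect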). The procedure, abridged:
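Antagonist-mode beta-lactamase reporter assay: HEK293T VDR-UAS-bla cells were exposed to titrated compound alongside 1-alpha,25-dihydroxyvitamin D3 at 3 nM final for 16 h. Values were normalized to the 50 nM agonist control and DMSO basal, with IC50 and efficacy from Hill equation fits.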

For assay [7] the target is unchanged. Briefly: qHTS assay for small molecule agonists of vitamin D receptor signaling (AID 588543; calls by dose curve;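 further: 0% = DMSO basal and 100% = reference agonist control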). In outline: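 Measured: β-lactamase reporter activity (CCF4, 405 nm excitation, 460/530 nm emission) in HEK293T VDR-UAS-bla cells after 16 h compound exposure at 37 °C. Normalization against 50 nM 1α,25-dihydroxyvitamin D3 and DMSO; Hill-fit EC50.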
A short description of assay [8]: qHTS assay for small molecule agonists of retinoid X receptor alpha signaling (AID 588544; calls by dose curve;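 on activation: 0% = DMSO basal wells and 100% = reference agonist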). To be noted: HEK293T RXRa-UAS-bla, beta-lactamase reporter, 18 h; 530 nm emission.
Assay [9] addresses Retinoic acid receptor RXR-alpha (Homo sapiens) (UniProt P19793). The description is as above.
In assay [10] the target is Thyroid hormone receptor beta (Homo sapiens) (UniProt P10828). The assay is described as follows: qHTS assay for small molecule agonists of thyroid hormone receptor beta signaling (AID 588545; calls by dose curve). In outline: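 HEK 293 TR-UAS-bla; agonist mode; 18 hrs, 37 C; CCF4, ex 405/em 460 and 530 nm; norm. T3 10 nM = 100%, DMSO = 0%; Hill fit → EC50, efficacy.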
Sequence of Thyroid hormone receptor beta (Homo sapiens) (P10828 whole entry, looked up): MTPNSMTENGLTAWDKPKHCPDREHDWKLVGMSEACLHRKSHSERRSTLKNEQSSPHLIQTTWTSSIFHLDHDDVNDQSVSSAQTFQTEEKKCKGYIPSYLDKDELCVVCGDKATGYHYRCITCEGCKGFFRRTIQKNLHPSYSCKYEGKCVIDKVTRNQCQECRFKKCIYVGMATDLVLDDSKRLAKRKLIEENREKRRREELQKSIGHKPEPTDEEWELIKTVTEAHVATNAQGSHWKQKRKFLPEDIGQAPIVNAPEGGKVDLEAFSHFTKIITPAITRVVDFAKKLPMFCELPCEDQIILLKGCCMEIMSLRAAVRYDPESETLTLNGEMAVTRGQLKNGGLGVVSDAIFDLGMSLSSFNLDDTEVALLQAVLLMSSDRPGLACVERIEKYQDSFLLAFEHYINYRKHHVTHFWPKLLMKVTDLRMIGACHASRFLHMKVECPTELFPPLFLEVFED
Assay [11] has the same target. Briefly: qHTS assay for small molecule antagonists of thyroid hormone receptor beta signaling (AID 588547; active means well fitted inhibition curve with a large enough effect in the signal ratio, with a control signal flat, not every such curve was filed as active; the % refers to the signal ratio;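 further: cells stimulated with 0.4 nM T3 agonist during compound exposure; series mostly up to about 77 µM; on the % scale 0 is the no-effect control and ±100 the full control effect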). To be noted: TR-UAS-bla HEK293, beta-lactamase ratio, antagonist mode, 18 h. In outline:
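Inhibition of T3-driven (0.4nM final) beta-lactamase reporter activity was measured over 0.59 nM to 92 uM compound after 18 h at 37 C. The cells were GripTite HEK293 TR-UAS-bla in charcoal/dextran-stripped serum, with CCF4 ratio read-out and IC50 from Hill fits.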

Assay [12] addresses Luciferin 4-monooxygenase (Photinus pyralis) (UniProt P08659). Briefly: Biochemical firefly luciferase enzyme assay for NPC (AID 624030).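 Further: purified P. pyralis luciferase at 10 nM with luciferin and ATP substrate; series mostly up to about 59 µM; 0% = DMSO and -100% = full luciferase inhibition by PTC124 control; nearly all actives have a fitted effect of over 70% in size.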 The procedure, abridged:
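Direct inhibition of firefly luciferase enzyme (10 nM final, 50 mM Tris Acetate) assessed by luminescence within 5 minutes. Percent activity scaled between DMSO and PTC124 positive control, with concentration-effect curves classified by fit quality and response.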

Assay [13] is described as follows: qHTS assay for small molecule agonists of the antioxidant response element (ARE) signaling pathway (AID 651741; active means well fitted activation curve with a large enough effect in the signal ratio; the % refers to the signal ratio; further: potency means the concentration at half of the fitted maximal effect). The procedure, abridged: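 Quantitative HTS in HepG2 cells stably expressing an ARE-beta-lactamase reporter; 16 h compound exposure at 37 C, followed by 2 h room-temperature incubation with LiveBLAzer B/G FRET substrate and fluorescence measurement.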

The nature of assay [14]: qHTS assay for small molecule activators of the p53 signaling pathway (AID 651743; active means well fitted activation curve with a large enough effect in the signal ratio, not every such curve was filed as active; the % refers to the signal ratio; further: series mostly up to about 92 µM; % of control where 0% means no effect). To be noted: HCT-116 p53RE-bla, beta-lactamase FRET ratio, 16 h; stronger effect = higher value. In outline:
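Read-out is fluorescence intensity from the LiveBLAzer B/G FRET substrate, added for 2 hours at room temperature after HCT-116 p53RE-bla cells had been incubated with compounds for 16 hours at 37 C.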

Assay [15] in a line: qHTS assay for environmental chemicals that activate the Aryl hydrocarbon Receptor (AhR) signaling pathway (AID 651777). Further: % of control where 0% means no effect; nearly all actives have a fitted effect of over 15% in size. Particulars: 1A2-DRE human hepatoma cells, luciferase, 24 h; stronger effect = higher value. The procedure, abridged: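 1A2-DRE human hepatoma reporter line; 1,200 cells/well; cmpd or DMSO 24 h, 37 C/5% CO2; One-Glo 30 min RT; luciferase lum.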
Assay [16] addresses Peroxisome proliferator-activated receptor alpha (Homo sapiens) (UniProt Q07869). Briefly: qHTS assay for small molecule agonists of the peroxisome proliferator-activated receptor alpha (PPARalpha) signaling pathway (AID 651778). Further: % of control where 0% means no effect. To be noted: PathHunter PPARalpha complementation, chemiluminescence, 6 h; stronger effect = higher value. In outline:
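Chemiluminescence from complemented enzyme reported PPARalpha activation in cells after 6 hr of compound treatment at 37 C. The detection reagent was incubated for 60 min at room temperature, and compounds were scored as agonists.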

A short description of assay [17]: qHTS assay for small molecule agonists of the antioxidant response element (ARE) signaling pathway measured by Nrf2-dependant transcriptional activity - cell viability counter screen (AID 720653; active means well fitted curve in the direction sought with a large enough effect in the repeat runs; an effect the other way counts as inactive or inconclusive; further: on the % scale 0 is the no-effect control and ±100 the full control effect). To be noted: ARE-bla HepG2 viability, CellTiter-Glo ATP luminescence, 16 h; stronger effect = lower value. The procedure, abridged:
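Cytotoxicity counter screen: intracellular ATP quantified by CellTiter-Glo luminescence in the same ARE-bla HepG2 plates, after 16 h compound exposure and a 2 h beta-lactamase substrate step.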

Assay [18] is described as follows: qHTS Assay for Identifying Gametocytocidal Compounds (AID 743244).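 Further: on the % scale 0 is the no-effect control and ±100 the full control effect; actives lower the fluorescent signal which means gametocytes are killed.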 To be noted: P. falciparum 3D7 stage III-V gametocytes, alamarBlue, 72 h; max response: stronger effect = lower value. In outline: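 Stage III–V gametocytes of P. falciparum 3D7 were seeded at 20,000 cells/well onto pre-dispensed compounds. After 72 h, 37 °C, 5% CO2, alamarBlue was added for another 24 h.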

Assay [19] can be described thus: qHTS assay for cell viability of HEK293 cells (AID 743288). Further: on the % scale 0 is the no-effect control and ±100 the full control effect; nearly all actives have a fitted effect of over 50% in size. Particulars: ATP luminescence (CellTiter-Glo), 18 h, stronger effect = lower value. The procedure, abridged: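 Luminescent ATP quantitation served as the viability read-out. Cells (parental HEK293, 2,000/well) received compounds after at least 5 h at 37 C and were exposed for 18 h before a 30 min room-temperature reagent step.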

Assay [20] is described as follows: qHTS assay for cell viability of the p53RE-bla HCT-116 cell line (AID 743292). Further: on the % scale 0 is the no-effect control and ±100 the full control effect; nearly all actives have a fitted effect of over 55% in size. In outline:
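HCT-116 p53RE-bla cells seeded 4,000/well; 5 h at 37 C; compound (DMSO) added; 16 h at 37 C; CellTiter-Glo added, 30 min RT; luminescence read.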

In assay [21] the target is Nuclear receptor subfamily 1 group I member 2 (Rattus norvegicus) (UniProt Q9R1A7). Briefly: qHTS assay for small molecule activators of the rat pregnane X receptor (rPXR) signaling pathway (AID 651751; call rule not given here; further: 0% is about no effect). Particulars: rPXR reporter cells, luciferase (One-Glo), 24 h.
Sequence of Nuclear receptor subfamily 1 group I member 2 (Rattus norvegicus) (Q9R1A7 whole entry, looked up): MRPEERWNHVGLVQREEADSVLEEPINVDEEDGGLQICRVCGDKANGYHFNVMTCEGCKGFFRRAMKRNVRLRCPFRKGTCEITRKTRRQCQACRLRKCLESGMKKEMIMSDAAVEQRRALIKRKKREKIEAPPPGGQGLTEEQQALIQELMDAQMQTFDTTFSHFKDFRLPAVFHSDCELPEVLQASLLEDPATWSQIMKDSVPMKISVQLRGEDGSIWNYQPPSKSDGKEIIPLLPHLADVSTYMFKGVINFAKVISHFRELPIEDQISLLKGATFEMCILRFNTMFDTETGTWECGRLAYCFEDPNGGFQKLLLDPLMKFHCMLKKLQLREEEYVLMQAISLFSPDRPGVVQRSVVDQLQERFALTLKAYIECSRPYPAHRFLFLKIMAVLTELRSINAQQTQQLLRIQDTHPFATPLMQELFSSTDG

Sequence of Vitamin D3 receptor (Homo sapiens) (P11473 whole entry, looked up): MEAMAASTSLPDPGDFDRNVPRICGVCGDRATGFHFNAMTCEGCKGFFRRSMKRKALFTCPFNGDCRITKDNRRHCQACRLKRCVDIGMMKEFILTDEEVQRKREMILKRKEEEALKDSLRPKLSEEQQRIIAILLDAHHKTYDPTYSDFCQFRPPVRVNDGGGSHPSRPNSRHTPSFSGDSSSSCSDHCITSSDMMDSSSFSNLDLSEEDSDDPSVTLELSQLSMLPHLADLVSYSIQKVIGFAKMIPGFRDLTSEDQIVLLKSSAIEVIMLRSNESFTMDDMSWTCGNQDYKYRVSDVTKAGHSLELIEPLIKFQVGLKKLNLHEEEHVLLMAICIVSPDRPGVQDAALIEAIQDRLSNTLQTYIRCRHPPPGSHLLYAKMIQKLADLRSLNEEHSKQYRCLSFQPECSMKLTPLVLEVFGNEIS
Sequence of Retinoic acid receptor RXR-alpha (Homo sapiens) (P19793 whole entry, looked up): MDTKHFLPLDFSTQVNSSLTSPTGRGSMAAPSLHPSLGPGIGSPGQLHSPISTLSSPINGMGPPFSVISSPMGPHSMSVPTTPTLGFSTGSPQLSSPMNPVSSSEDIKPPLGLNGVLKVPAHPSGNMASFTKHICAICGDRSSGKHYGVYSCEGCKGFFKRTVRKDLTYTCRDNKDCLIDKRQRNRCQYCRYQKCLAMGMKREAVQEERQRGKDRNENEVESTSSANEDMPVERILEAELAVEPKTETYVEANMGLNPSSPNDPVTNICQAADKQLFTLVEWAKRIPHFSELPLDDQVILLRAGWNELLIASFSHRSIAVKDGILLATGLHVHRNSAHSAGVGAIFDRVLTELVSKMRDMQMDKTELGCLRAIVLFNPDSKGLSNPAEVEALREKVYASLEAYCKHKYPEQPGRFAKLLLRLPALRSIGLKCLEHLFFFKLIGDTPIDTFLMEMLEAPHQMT
Sequence of Luciferin 4-monooxygenase (Photinus pyralis) (P08659 whole entry, looked up): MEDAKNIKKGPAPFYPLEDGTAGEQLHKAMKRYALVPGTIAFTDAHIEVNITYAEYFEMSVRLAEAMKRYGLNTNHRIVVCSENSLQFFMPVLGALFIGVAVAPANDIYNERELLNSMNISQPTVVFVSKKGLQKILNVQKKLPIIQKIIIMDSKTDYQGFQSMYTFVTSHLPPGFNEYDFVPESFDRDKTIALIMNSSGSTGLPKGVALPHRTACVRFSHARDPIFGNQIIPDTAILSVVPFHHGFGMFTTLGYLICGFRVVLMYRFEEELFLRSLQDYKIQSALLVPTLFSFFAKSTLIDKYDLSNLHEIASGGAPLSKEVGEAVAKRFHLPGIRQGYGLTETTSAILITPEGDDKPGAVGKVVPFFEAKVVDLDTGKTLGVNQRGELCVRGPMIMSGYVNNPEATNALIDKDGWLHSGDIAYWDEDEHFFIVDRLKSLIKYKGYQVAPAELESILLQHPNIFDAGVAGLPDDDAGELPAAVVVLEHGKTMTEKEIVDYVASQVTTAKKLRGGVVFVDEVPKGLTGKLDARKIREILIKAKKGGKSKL
Sequence of Peroxisome proliferator-activated receptor delta (Homo sapiens) (Q03181 whole entry, looked up): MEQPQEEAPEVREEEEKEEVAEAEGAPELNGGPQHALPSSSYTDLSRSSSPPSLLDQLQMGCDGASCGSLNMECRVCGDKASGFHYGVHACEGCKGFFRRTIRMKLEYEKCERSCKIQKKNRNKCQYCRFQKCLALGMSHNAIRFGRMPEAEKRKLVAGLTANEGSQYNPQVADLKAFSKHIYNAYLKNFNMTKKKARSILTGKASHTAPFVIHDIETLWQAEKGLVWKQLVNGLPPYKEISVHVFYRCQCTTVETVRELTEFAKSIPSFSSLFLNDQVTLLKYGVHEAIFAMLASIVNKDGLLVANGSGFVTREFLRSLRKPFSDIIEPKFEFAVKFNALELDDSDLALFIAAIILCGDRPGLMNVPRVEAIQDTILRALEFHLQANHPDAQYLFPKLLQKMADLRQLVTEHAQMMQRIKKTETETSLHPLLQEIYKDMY

Consider `CCCOC(=O)c1cc(O)c(O)c(O)c1`, for which the outcome in [1], in assay [4], in assay [5], in assay [6], in assay [7] and in [9] was inactive. In addition, the outcome in assay [10] and in [20] was inactive. Moreover, the activation is -7.56% (inactive) in assay [2], -0.803% (inactive) in [14] and 4.88% (inactive) in assay [15]. Moreover, the max response was 51.1% in assay [3]; 14.7% in [8]; 0.0423% (inactive) in [16]; -15.7% (inactive) in [17]; 14.7% (inactive) in [18]; -23.3% (inactive) in [19]. The max response in assay [21] is -2.93% (inactive). The activity change % (negative = inhibition) in [11] was 5.53% (inactive). The Potency result in assay [12] was “inactive”. The Potency in assay [13] was 9.69 µM (active).

(Values after PubChem BioAssay (NCATS).)
